Screening results: PubChem BioAssay, National Center for Advancing Translational Sciences (NCATS)
AmpC inh detg – qHTS Inhibitors of AmpC Beta-Lactamase (assay with detergent); hit rate 0.041% among 370,000; P00811; Potency, µM (titrated, usually from 114 µM), inactives show at the top dose activity change, negative = inhibition, actives largely listed as inhibitors; AmpC hydrolysis of nitrocefin, absorbance 480 nm, 0.01% Triton;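 further: 0% = no-compound wells and -100% = no-enzyme wells; nearly all actives have a fitted effect of over 25% in size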
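AmpC (5.3 nM in the dispensed reagent) in 20 mM phosphate pH 7.0 with 0.01% (detergent screen) or 0.0001% Triton X-100 was preincubated with compounds for 15 min at room temperature. Nitrocefin was then added from an 800 uM solution, and hydrolysis was followed at 480 nm.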
Giardia FBPA inh-1 – qHTS Assay for Inhibitors of Fructose-1,6-bisphosphate Aldolase from Giardia Lamblia; Potency, µM (titrated, usually from 59.6 µM), for the others: at the top dose activity, negative = inhibition, hits mostly inhibitors; purified Giardia FBPA; hit rate 0.71% among 290,000; A8B2U2; further: nearly all actives have a fitted effect of over 55% in size
Target sequence (A8B2U2 whole entry, looked up): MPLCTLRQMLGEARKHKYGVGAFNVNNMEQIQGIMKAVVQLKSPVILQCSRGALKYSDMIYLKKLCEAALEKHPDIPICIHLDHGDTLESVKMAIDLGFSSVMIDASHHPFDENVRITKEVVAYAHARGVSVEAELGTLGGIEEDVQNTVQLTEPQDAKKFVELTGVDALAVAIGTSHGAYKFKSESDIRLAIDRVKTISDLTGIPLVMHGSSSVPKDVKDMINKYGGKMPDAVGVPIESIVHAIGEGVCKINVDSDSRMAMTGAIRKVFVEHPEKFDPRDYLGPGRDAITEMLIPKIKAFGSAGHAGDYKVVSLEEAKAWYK
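40 nM FBPA preincubated 10 min at RT with compound (up to 57.5 uM final), then substrate plus GAPDH/TPI/NAD/arsenate coupling and diaphorase/resazurin added. Fluorescence read after 20 min at RT, 525/598 nm.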
AmpC no deterg – qHTS Inhibitors of AmpC Beta-Lactamase (assay without detergent). P00811. AmpC nitrocefin hydrolysis, absorbance 480 nm, 0.0001% Triton. Potency, µM (titrated, usually from 57.1 µM), for inactives: at the highest dose activity change, negative = inhibition, most hits filed as inhibitors. hit rate 0.52% among 330,000;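 further: plate controls were no compound for no effect and no enzyme for full effect; nearly all actives have a fitted effect of over 20% in size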
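20 mM phosphate pH 7.0 + 0.01% (detergent screen) or 0.0001% Triton X-100; 5.3 nM AmpC reagent; cpd preinc 15 min RT; nitrocefin (800 uM stock) to start; A480 q20 s × 4 min; Activity was normalised to no-enzyme and no-compound control wells.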
Sm TGR inh – qHTS Assay for the Inhibitors of Schistosoma Mansoni Peroxiredoxins | Schistosoma mansoni thioredoxin glutathione reductase (TGR), Q962Y6 | AID 485364, 2010 | Potency, µM (doses to about 114 µM), inactives show at the highest dose activity change, negative = inhibition, hits mostly inhibitors | purified TGR, DTNB reduction, TNB absorbance 405 nm | hit rate 3% among 360,000; further: nearly all actives have a fitted effect of over 60% in size
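First, TGR (20 nM dispensed) and NADPH were mixed with compound. Second, a 15 min room-temperature incubation followed. Third, further NADPH and then DTNB were added to start the reaction. Finally, TNB absorbance was monitored kinetically.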
Giardia growth – qHTS Assay for Inhibitors of Fructose-1,6-bisphosphate Aldolase from Giardia Lamblia: Giardia lamblia growth inhibition. Potency, µM (series often up to 57.5 µM), without a hit: at the highest dose activity change, negative = inhibition, actives largely listed as inhibitors. hit rate 5% among 1,500. AID 2785, 2010. shares compounds with Giardia FBPA inh-1. Giardia lamblia trophozoite growth inhibition;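 further: trophozoites exposed to compound for 48 h at 37 °C; nearly all actives have a fitted effect of over 70% in size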
Mammal cell tox – qHTS Assay for Inhibitors of Fructose-1,6-bisphosphate Aldolase from Giardia Lamblia: Mammalian cellular toxicity; mammalian cell viability counter-screen, qHTS; AID 2786, 2010; shares compounds with Giardia FBPA inh-1; Potency, µM (highest dose often 57.5 µM), inactives show at the top dose viability change, negative = toxicity, usual class: inhibitors; hit rate 4% among 1,500;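 further: Chinese hamster ovary cells used as mammalian cytotoxicity surrogate; viability measured as cellular ATP by luminescence; compound exposure lasted 48 h before reading; nearly all actives have a fitted effect of over 60% in size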
Giardia FBPA inh-2 – qHTS Assay for Inhibitors of Fructose-1,6-bisphosphate Aldolase from Giardia Lamblia: Primary screen confirmation; shares compounds with Giardia FBPA inh-1; purified Giardia aldolase enzyme activity, qHTS; Potency, µM (highest dose often 57.5 µM), without a hit: at the top dose activity change, negative = inhibition, actives largely listed as inhibitors; hit rate 5% among 1,500; AID 2787, 2010; further: nearly all actives have a fitted effect of over 45% in size
Rabbit aldolase – qHTS Assay for Inhibitors of Fructose-1,6-bisphosphate Aldolase from Giardia Lamblia: Rabbit FBPA Selectivity; shares compounds with Giardia FBPA inh-1; hit rate 4% among 1,500; Rabbit muscle FBPA enzyme inhibition, selectivity counter-screen; AID 2794, 2010; Potency, µM (titrated, usually from 57.5 µM), for the others: at the top dose activity, negative = inhibition, actives largely listed as inhibitors; further: nearly all actives have a fitted effect of over 60% in size
Target sequence (P00883 whole entry, looked up): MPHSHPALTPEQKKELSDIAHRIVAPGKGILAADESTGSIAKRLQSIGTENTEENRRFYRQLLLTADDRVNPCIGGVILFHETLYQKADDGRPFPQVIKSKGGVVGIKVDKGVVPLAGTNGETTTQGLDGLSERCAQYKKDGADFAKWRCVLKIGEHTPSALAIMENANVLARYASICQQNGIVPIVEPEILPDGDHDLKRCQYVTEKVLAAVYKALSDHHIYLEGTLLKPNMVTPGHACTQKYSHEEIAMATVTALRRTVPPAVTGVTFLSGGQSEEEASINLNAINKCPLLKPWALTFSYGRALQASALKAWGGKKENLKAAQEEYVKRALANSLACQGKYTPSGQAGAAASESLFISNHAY
GAPDH coupling – qHTS Assay for Inhibitors of Fructose-1,6-bisphosphate Aldolase from Giardia Lamblia: Coupling assay counterscreen confirmation. hit rate 6% among 1,500. AID 2795, 2010. GAPDH coupling enzyme counterscreen, biochemical, qHTS. shares compounds with Giardia FBPA inh-1. Potency, µM (doses to about 57.5 µM), inactives show top-dose activity change, negative = inhibition, most hits filed as inhibitors; further: nearly all actives have a fitted effect of over 55% in size
* hit, by the source's call; [ ] = remark or other dose. Sampled rows, rich in hits. Any-hit rate of the full collection: about 3.6%. The call rests on the fitted dose curve; in most records, active means well fitted curve in the direction sought with a large enough effect; inconclusive means small, poorly fitted or top-dose-only effect, or another doubt; inactive means no such curve, though single readings can be large; an effect the other way counts as inactive or inconclusive. Unless noted, on the % scale 0 is the no-effect control and ±100 the full control effect; potency means the concentration at half of the fitted maximal effect.

How did CC(=O)NNC(=O)c1sc(=S)n2c1[nH]c(=O)c1sccc12 do in these assays?
AmpC inh detg: -2.0%; Giardia FBPA inh-1: 17.7µM*; AmpC no deterg: -21.0%; Sm TGR inh: 0.2%; Giardia growth: -20.2%; Mammal cell tox: 3.3%; Giardia FBPA inh-2: 12.6%; Rabbit aldolase: inconclusive; GAPDH coupling: -24.3%

How did CCOC(=O)C(=O)Nc1ccc(F)cc1 do in these assays?
AmpC inh detg: -5.2%; Giardia FBPA inh-1: -0.2%; AmpC no deterg: -3.7%; Sm TGR inh: -9.3%

Results for O=C(NC(=S)Nc1ccc(CN2CCOCC2)cc1)c1ccc([N+](=O)[O-])cc1Cl ?
AmpC inh detg: inconclusive; Giardia FBPA inh-1: -12.6%; AmpC no deterg: -3.2%; Sm TGR inh: -25.0%

How did COc1ccc(C)cc1S(=O)(=O)N1CCN(c2cccc(Cl)c2)CC1 do in these assays?
AmpC inh detg: -5.2%; Sm TGR inh: 8.8%

How did CC(=O)NC(=S)Nc1ccc(NC(=S)NC(=O)c2cccs2)cc1 do in these assays?
AmpC inh detg: -3.1%; AmpC no deterg: 10.1%; Sm TGR inh: -26.1%

How did O=C(NC(=S)Nn1cnnc1)c1ccccc1Br do in these assays?
AmpC inh detg: -8.7%; Giardia FBPA inh-1: 11.2µM*; AmpC no deterg: -25.6%; Sm TGR inh: -2.0%; Giardia growth: inconclusive; Mammal cell tox: -3.0%; Giardia FBPA inh-2: 3.1%; Rabbit aldolase: 4.9%; GAPDH coupling: 15.7%

How did Cc1ccc(NC(=O)N2CC3CCCN3c3ccccc32)cc1C (stereo unspecified) do in these assays?
AmpC inh detg: -5.0%; Sm TGR inh: -11.6%

What do the screens show for `CN1CCN(Cc2coc3c(Cl)cc(Cl)cc3c2=O)CC1`?
AmpC inh detg: -8.4%; Giardia FBPA inh-1: 12.6µM*; AmpC no deterg: -11.3%; Sm TGR inh: inconclusive; Giardia growth: -12.1%; Mammal cell tox: -8.3%; Giardia FBPA inh-2: 2.4%; Rabbit aldolase: 7.8%; GAPDH coupling: -11.2%

How did Cc1ccc(OCC(=O)Nc2ccc3c(c2)C(=O)NC3=O)c(C)c1 do in these assays?
AmpC inh detg: 4.3%; AmpC no deterg: -17.0%; Sm TGR inh: 0.0%

What do the screens show for `C=CCNC(=S)N/N=C(\C)c1cccnc1`?
AmpC inh detg: -2.6%; Giardia FBPA inh-1: 15.8µM*; AmpC no deterg: -3.1%[2.29 µM]; Sm TGR inh: inconclusive; Giardia growth: -8.6%; Mammal cell tox: 0.6%; Giardia FBPA inh-2: 4.9%; Rabbit aldolase: -3.2%; GAPDH coupling: 7.4%

What do the screens show for `CCN(c1ccccc1)S(=O)(=O)c1cccc(C(=O)NCCOc2ccccc2OC)c1`?
AmpC inh detg: 0.0%; AmpC no deterg: 1.2%; Sm TGR inh: 0.2%

Results for Cc1ccc(C(=O)c2no[n+]([O-])c2C(=O)c2ccc(C)cc2)cc1 ?
AmpC inh detg: inconclusive; Giardia FBPA inh-1: 15.8µM*; AmpC no deterg: -52.3%; Sm TGR inh: 0.0%; Giardia growth: -5.4%; Mammal cell tox: -2.1%; Giardia FBPA inh-2: -6.6%; Rabbit aldolase: inconclusive; GAPDH coupling: -27.1%

What do the screens show for `COc1ccc2nc(C)cc(NCc3ccc(F)cc3)c2c1`?
AmpC inh detg: inconclusive; Giardia FBPA inh-1: -24.0%; AmpC no deterg: -0.2%; Sm TGR inh: -6.1%

Results for Cc1ccnc(NC(=O)c2ccc(S(=O)(=O)NCc3ccco3)cc2)c1 ?
AmpC inh detg: inconclusive; AmpC no deterg: -17.0%; Sm TGR inh: -3.1%

What do the screens show for `Cc1ccc(S(=O)(=O)N2CCN(C3CC4CCC3C4)CC2)cc1` (stereo unspecified)?
AmpC inh detg: 0.1%; Giardia FBPA inh-1: 14.1µM*; AmpC no deterg: -19.6%; Sm TGR inh: 6.7%; Giardia growth: 18.3%; Mammal cell tox: -1.2%; Giardia FBPA inh-2: 3.1%; Rabbit aldolase: 0.0%; GAPDH coupling: 13.6%

Results for COc1ccc(NC(=O)CN2CCC(Cc3ccccc3)CC2)cc1S(=O)(=O)N1CCOCC1 ?
AmpC inh detg: inconclusive; Giardia FBPA inh-1: 9.4%; AmpC no deterg: 196.6%; Sm TGR inh: -2.9%

Results for O=C(O)CCCNc1cc(N2CCN(C(=O)c3ccco3)CC2)c2noc3c2c1C(=O)c1ccccc1-3 ?
AmpC inh detg: 0.6%; Giardia FBPA inh-1: 3.55µM*; AmpC no deterg: 46.7%; Sm TGR inh: 6.31µM*; Giardia growth: inconclusive; Mammal cell tox: -18.0%; Giardia FBPA inh-2: inconclusive; Rabbit aldolase: inconclusive; GAPDH coupling: inconclusive

Results for CC(C)C(=O)Nc1sc2c(c1C(N)=O)CCN(Cc1ccccc1)C2 ?
AmpC inh detg: -6.8%; Giardia FBPA inh-1: 28.2µM*; AmpC no deterg: 0.4%; Sm TGR inh: -6.7%; Giardia growth: 3.3%[10.4 µM]; Mammal cell tox: -11.3%; Giardia FBPA inh-2: 0.6%; Rabbit aldolase: 2.9%; GAPDH coupling: -17.8%

Results for CN(C)CCNc1nc(-c2ccccc2)c2c(c1C#N)CC(C)(C)OC2 ?
AmpC inh detg: -11.8%; Giardia FBPA inh-1: 3.1%; AmpC no deterg: -3.1%; Sm TGR inh: -18.7%

Results for COCCNc1ccc2cc(S(=O)(=O)N3CCCCC3)ccc2n1 ?
AmpC inh detg: -2.6%; Sm TGR inh: 2.7%

What do the screens show for `OCCN(CCO)c1ccc2ccccc2c1`?
AmpC inh detg: inconclusive; Giardia FBPA inh-1: 15.8µM*; AmpC no deterg: -19.6%; Sm TGR inh: 33.5%; Giardia growth: -16.7%[10.4 µM]; Mammal cell tox: -17.7%; Giardia FBPA inh-2: 3.98µM*; Rabbit aldolase: inconclusive; GAPDH coupling: -25.8%
